The panel holds about 83,000 compounds, 20% with a hit somewhere; the sample as a whole holds those more often.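 How to read the values: 0–100, growth inhibition (40 = 60% inhibited); 0, no net growth; -100 to 0, cell death (-40 = 40% of starting cells died; -100 = all dead).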 The source made the active and inactive calls. Rule for the calls: active = growth percent below 10; inactive = the rest.
Key:
Experiment in all cases: NCI-60 one-dose screen, 48 h (100 = growth as untreated, 0 = no growth, -100 = all killed)
Conditions in all cases: 10 µM unless noted
DU-145 prostate = system: DU-145 prostate
K-562 leukemia = system: K-562 leukemia
MDA-MB-231 breast = system: MDA-MB-231 breast
RXF 393 renal = system: RXF 393 renal
SF-268 CNS = system: SF-268 CNS
SF-295 CNS = system: SF-295 CNS
SF-539 CNS = system: SF-539 CNS
UACC-257 melanoma = system: UACC-257 melanoma
M14 melanoma = system: M14 melanoma
MALME-3M melanoma = system: MALME-3M melanoma

Measured: growth

CCCCNNC(=O)c1ccc(Br)cc1
inactive: DU-145 prostate 50.9% | K-562 leukemia 29.9% | MDA-MB-231 breast 76.1% | RXF 393 renal 69.5% | SF-268 CNS 56.4% | SF-295 CNS 38.4% | SF-539 CNS 61.4% | UACC-257 melanoma 16.3% | M14 melanoma 42%

COc1cc(NC(=O)COc2ccccc2)c(C(N)=O)cc1OC
inactive: DU-145 prostate 23.6% | MDA-MB-231 breast 51.2% | SF-268 CNS 53.4% | UACC-257 melanoma 51.3% | M14 melanoma 16.8%
active: K-562 leukemia 7.84% | RXF 393 renal 6.01% | SF-295 CNS 7.73% | SF-539 CNS -23.9%

CCSc1nnc2c3cc(Br)ccc3n(C)c2n1
inactive: DU-145 prostate 119% | K-562 leukemia 118% | MDA-MB-231 breast 93.3% | RXF 393 renal 116% | SF-268 CNS 107% | SF-295 CNS 93.7% | SF-539 CNS 106% | UACC-257 melanoma 105% | M14 melanoma 98.4%

CC(=O)Nc1ccc(S(=O)(=O)N/N=C\c2ccc(Cl)c(Cl)c2)cc1
inactive: DU-145 prostate 110% | K-562 leukemia 116% | MDA-MB-231 breast 110% | RXF 393 renal 123% | SF-268 CNS 100% | SF-295 CNS 108% | SF-539 CNS 111% | UACC-257 melanoma 103% | M14 melanoma 102%

O=C1NC(=O)C(CSc2ccccc2)(c2ccccc2)N1 (stereo not given)
inactive: DU-145 prostate 123% | K-562 leukemia 104% | MDA-MB-231 breast 104% | RXF 393 renal 103% | SF-268 CNS 123% | SF-539 CNS 113% | UACC-257 melanoma 93.6% | M14 melanoma 105%

COc1cccc(OC(=O)c2ccccc2)c1OC(=O)c1ccccc1
inactive: DU-145 prostate 87.7% | K-562 leukemia 37.4% | MDA-MB-231 breast 75.4% | RXF 393 renal 86.3% | SF-268 CNS 72.4% | SF-295 CNS 83.6% | SF-539 CNS 92% | UACC-257 melanoma 87% | M14 melanoma 47.5%

CN1CCN(CCCn2c3c(sc4ncccc43)c(=O)n3nnc(-c4ccccc4)c23)CC1
inactive: RXF 393 renal 75.3% | SF-268 CNS 91% | SF-295 CNS 98.6% | UACC-257 melanoma 99.2% | M14 melanoma 78.4%
active: DU-145 prostate -18.2% | K-562 leukemia 1.27% | MDA-MB-231 breast -83.5% | SF-539 CNS -96%

N#Cc1ccc(C(F)(F)F)nc1N1CCC(C(=O)Nc2ccc(Cl)cc2)CC1
inactive: DU-145 prostate 86.6% | K-562 leukemia 49.3% | MALME-3M melanoma 94.2% | MDA-MB-231 breast 95.7% | SF-268 CNS 89% | SF-295 CNS 65.5% | SF-539 CNS 100% | M14 melanoma 75.2%

Reference: PubChem BioAssay (NCI)
